Structures are written as SMILES. “And” between values parts separate entries of the source, which are not always exact repeats. Equal entries are not always repeated. About 83,000 compounds went through this panel and 20% of them were active in at least one assay; those are over-represented in the sample as a whole.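 Interpretation: 100, growth as untreated; towards 0, rising growth inhibition; 0, no net growth; 0 to -100, cell death. Compounds scoring below 10 were considered active.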 The source made the active and inactive calls.

This assay relates to HL-60(TB) leukemia. Put plainly: NCI-60 one-dose screen, 48 h (100 = growth as untreated, 0 = no growth, -100 = all killed). The note with it: 10 µM unless noted.
Regarding `Cc1sc2c(c1C)c(=O)nc1c(-c3nc4ccccc4s3)n[nH]n12`, the growth was 98.3% (inactive).

Consider `NNC(=O)/C(=C\c1ccc([N+](=O)[O-])cc1)CC(=O)c1ccc(Cl)c(Cl)c1`, for which the growth was 98.9% (inactive).

In the case of `COC(=O)c1c2c(c(C)[n+]([O-])c1C)C(=O)C=C(NCc1ccc(F)cc1)C2=O`, the growth was -29.4% (active).

On to `CCC(O)c1ccc(Br)cc1NC(=O)c1cccc(Cl)c1` (stereo not given), for which the growth is -6.38% (active).

In the case of `CC(=O)Nc1nc2ccc(NS(=O)(=O)c3cccc4c(N(C)C)cccc34)cc2[nH]1`, the growth was 27.8% (inactive).

For `CC(c1ccccn1)C(C)(O)C(C)c1ccccn1` (stereo not given), the growth is 69.8% (inactive).

In the case of `CN(C)c1ccc(-c2cc(-c3cccc(NS(C)(=O)=O)c3)nc(N)c2C#N)cc1`, the growth is 2.91% (active).

Turning to `O=C(Nc1nc2ccc(S(=O)(=O)Nc3ccc(C4(C(F)(F)F)CC4)cc3)cc2[nH]1)c1cnccn1`, the growth is -12.2% (active).

With `NC(=S)NNC1CCCCC1`, the growth is 67.3% (inactive).

On to `Oc1ccc(-c2nnc3c4[nH]ccc4ncn23)cc1`, for which the growth is 106% (inactive).

`c1cc2ccc1CNCCN1CCNCc3ccc(cc3)Oc3ccc(cc3)CNCCN(CCNCc3ccc(cc3)O2)CCNCc2ccc(cc2)Oc2ccc(cc2)CNCC1`: the growth is -57.4% (active).

On to `CC(C)(C)c1cc(C(=O)Nc2ccc(C(=O)NCCN)cc2)cc(C(C)(C)C)c1`, for which the growth is -68.4% (active).

As to `N#CCCN1C(=O)CCC1C(=O)O` (stereo not given), the growth is 85.9% (inactive).

With `Oc1c(Cl)cc(Cl)cc1C=NCC1CCC(CN=Cc2cc(Cl)cc(Cl)c2O)CC1` (stereo not given), the growth was 73.9% (inactive).

Consider `CC(C)C(NC(=O)CN)C(=O)O` (stereo not given), for which the growth was 94.9% (inactive) and 98.7% (inactive).

The values are drawn from PubChem BioAssay (NCI).
